# GLP-1R inv ag: GLP-1 receptor (human) inverse agonism; 410,000 compounds, 1.6% hits; P43220; HEK293 GLP-1R CRE-luciferase, luminescence, 24 h; GLP-1R form is constitutively active; Potency, µM (titrated, usually from 38.3 µM), for the others: at the highest dose activity change, negative = inhibition, actives largely listed as inhibitors; further: potency means the concentration at half of the fitted maximal effect; on the % scale 0 is the no-effect control and ±100 the full control effect; nearly all actives have a fitted effect of over 55% in size
# Target sequence (P43220 whole entry, looked up): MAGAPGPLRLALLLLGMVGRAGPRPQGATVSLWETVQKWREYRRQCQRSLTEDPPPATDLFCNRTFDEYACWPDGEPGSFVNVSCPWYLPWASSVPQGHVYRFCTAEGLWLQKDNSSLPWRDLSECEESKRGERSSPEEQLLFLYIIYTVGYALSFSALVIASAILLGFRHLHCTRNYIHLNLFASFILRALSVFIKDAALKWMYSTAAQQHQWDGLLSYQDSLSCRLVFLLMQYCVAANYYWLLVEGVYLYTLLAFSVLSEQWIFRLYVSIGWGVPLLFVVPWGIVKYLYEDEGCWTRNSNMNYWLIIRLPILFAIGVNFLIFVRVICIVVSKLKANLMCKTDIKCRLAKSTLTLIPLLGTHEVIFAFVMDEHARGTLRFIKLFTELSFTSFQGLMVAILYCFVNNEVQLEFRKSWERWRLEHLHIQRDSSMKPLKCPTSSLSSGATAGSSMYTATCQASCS
#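 Readout was luciferase luminescence, measured 12 min after detection reagent at room temperature. Beforehand, GLP-1R reporter HEK293 cells had sat 12 h, then received compounds for 24 hr at 37 deg C.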
# PTHR1 ag: agonists of human PTHR1 parathyroid hormone receptor | Q03431 | HEK293 GP2 PTHR1 cells, GloSensor cAMP luminescence, 1 h | Potency, µM (titrated, usually from 115 µM), for the others: at the highest dose activation, usual class: activators | 410,000 compounds, 0.075% hits; further: potency means the concentration at half of the fitted maximal effect; nearly all actives have a fitted effect of over 55% in size
#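 HEK-293-derived GP2 cells expressing PTHR1 and a GloSensor cAMP reporter, 3,000/well, plated overnight, given luciferin plus IBMX (each 0.5 mM as added) for 1 h at 37 °C, then compound for 1 h at 37 °C. Luminescence was read after 15 min at room temperature.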
# HEK293 tox: cytotoxicity in counter-screen for GLP-1R inverse agonists | HEK293 cAMP-luciferase reporter cells, luminescence, 24 h | AID 624418 | Potency, µM (top dose mostly 38.3 µM), without a hit: top-dose activity change, negative = inhibition, hits mostly inhibitors | 410,000 compounds, 0.13% hits;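 further: loss of luciferase light is scored as toxicity; potency means the concentration at half of the fitted maximal effect; on the % scale 0 is the no-effect control and ±100 the full control effect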
#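 Step one: seed cells (200 cells/uL, DMEM with 10% Nu serum, 1% pen-strep). Step two: 12-hour incubation at 37 deg C. Step three: pin 23 nL compound, incubate 24 hr. Step four: add luciferase reagent, read luminescence 12 min later.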
# GLP-1R agonist: activates the human GLP-1 receptor. HEK293 GLP-1R CRE-luciferase, luminescence, 4-6 h; cells express a hypersensitive GLP-1R form. Potency, µM (top dose mostly 45.6 µM), without a hit: at the top dose activation, hits mostly activators. 380,000 compounds, 0.007% hits; further: potency means the concentration at half of the fitted maximal effect; % of control where 0% means no effect
# TRHR agonist: activates the human TRH receptor; 360,000 compounds, 0.18% hits; AID 493084; TRHR cells, calcium flux fluo-8, FDSS agonist mode; activation, % at 2 µM; in the data active means activation above about 30%; further: 0% is about no effect
#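 In this calcium-flux screen, cells bearing human TRHR are dye-loaded with fluo-8, baselined for 10 cycles, then exposed to library compounds; positive kinetic calcium responses during the agonist phase mark hits, with TRH as control.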
# TRHR enhancer: allosterically enhances the human TRH receptor | TRHR cells, fluo-8 calcium fluorescence, EC20 TRH enhancement | enhancement, % at 2 µM | 360,000 compounds, 0.66% hits; in the data active means enhancement above about 30%; further: 0% is about no effect
#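 Enhancer read-out: after compound pinning and an initial kinetic agonist-mode read, an EC20 of TRH (10 nM final) was injected and fluo-8 calcium signal (Ex 480/Em 530) followed at 1 s/cycle for 100 cycles in TRHR-expressing cells.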
# An asterisk follows results filed as active; i = inactive; u = inconclusive; x = not tested or not shown; [ ] = dose if it differs, or a comment. A selection: hits, their analogues and other compounds. The true share with any hit is near 2.4%. Unless noted, the call rests on the fitted dose curve; in most records, active means well fitted curve in the direction sought with a large enough effect; inconclusive means small, poorly fitted or top-dose-only effect, or another doubt; inactive means no such curve, though single readings can be large; an effect the other way counts as inactive or inconclusive.
SMILES,GLP-1R inv ag,PTHR1 ag,HEK293 tox,GLP-1R agonist,TRHR agonist,TRHR enhancer
CC(C)(CO)Cc1cc(C(C)(C)C)c(O)c(C(C)(C)C)c1,7.08µM*,-54.6%,-23.3%,u,-0.8,20.9
COCC(=O)OC/C(O)=C(\C#N)c1nc2ccccc2[nH]1,5.01µM*,i,u,3.2%,0.5,-12.2
CCOC(=O)c1c(-c2ccc(OC)cc2)oc2ccc(OCc3ccc(F)cc3F)cc12,-1.5%,i,-7.7%,x,0.2,1.1
Cc1ccc(S(=O)(=O)N(C)c2ccc(OCc3cccc(C)c3)cc2)cc1,2.82µM*,-12.3%,10.0%,-8.1%,3.5,-7.5
Cc1ccc(NC(=S)NC(=O)C2CC2)cc1Cl,10µM*,-14.8%,u,-5.6%,-1.3,2.4
C/C(=N\NC(=S)Nc1cccc(C)c1)c1cc2ccccc2o1,9.2%[7.66 µM],-12.0%,u,15.3%,0.2,-1.1
Cc1ccc(S(=O)(=O)N(CC(O)Cn2c3ccccc3c3ccccc32)c2cccc(C(=O)NCCO)c2)cc1 (configuration not stated),12.6µM*,i,-22.3%,-0.6%,-0.5,1.2
Cc1ccccc1NC(=O)c1ccc2ccccc2c1,u,-32.9%,4.3%,-0.5%,-0.6,1.3
CC(C)CNC(=O)COC(=O)c1c2c(nc3ccccc13)/C(=C\c1cccs1)CC2,4.47µM*,-4.0%,i,-8.8%,x,x
CCCCCCCCN1[C@@H](CC(=O)OCC)c2ccc(C(F)(F)F)cc2S1(=O)=O,10µM*,-24.7%,-21.1%,-3.5%,x,x
COc1cc(CO)cc(Br)c1OCC(=O)O,3.0%,2.7%,4.7%,-0.9%,0.0,-3.4
CC(=O)NS(=O)(=O)c1ccc(NC(=O)c2ccc(NC(=O)c3cccs3)cc2)cc1,0.7%,u,12.2%,-0.9%,-0.1,15.9
C/C(N)=C(/C#N)C(=O)CSc1nnc(Nc2cccc(C)c2)s1,u,-13.9%,u,u,0.0,-4.7
Cc1cc(S(=O)(=O)Nc2ccc(-c3ccc(N4CCCCC4)nn3)cc2)c(C)cc1Cl,7.08µM*,i,-13.1%,x,-1.3,-2.5
Cc1cc(N2CCN(C)CC2)nc2ccc(NC(=S)N3CCCCCC3)cc12,11.2µM*,i,-15.4%,21.3%,-0.1,-2.9
CC(C)(O)c1ccccc1CC[C@@H](SCC1(CC(=O)O)CC1)c1cccc(/C=C/c2ccc3ccc(Cl)cc3n2)c1,0.7%,-4.5%,17.6%,7.7%,x,x
COCCNC(=O)c1cnn2c(C(F)F)cc(-c3ccc(C)cc3)nc12,19.2%,i,-19.0%,4.8%,-0.8,-2.2
COC(=O)c1cccc(NC(=O)/C=C/c2ccc3c(c2)OCO3)c1,3.55µM*,-30.5%,-21.0%,-18.9%,0.2,0.5
Cc1ccc(CCNC(=O)C2CCCN(Cc3nc(-c4cccc(Cl)c4)oc3C)C2)cc1 (configuration not stated),11.0%,-17.0%,2.9%,x,0.2,0.8
COc1ccccc1C(=O)NNC(=O)c1nn(Cc2ccccc2)c(=O)c2ccccc12,u,i,10µM*,10.3%,0.4,-2.5
CC1C(=O)C(C)C(c2ccc(Br)cc2)NC1c1ccc(Br)cc1 (configuration not stated),-18.4%,-35.7%,-13.9%,-1.6%,0.8,0.9
COc1ccc(NC(=O)NNC(=O)COc2ccc(Cl)cc2C)cc1OC,-11.0%,-6.1%,7.1%,-22.0%,-0.2,0.3
CCC(=O)OCC(=O)Nc1cc(S(=O)(=O)N(C)C)ccc1Cl,3.7%,i,3.0%,5.4%,0.0,-1.2
CCN(CC)CCCC(C)n1c(C)cc(C(=O)NS(=O)(=O)c2ccc(C)cc2)c1C (configuration not stated),-10.6%,i,-3.1%,-3.6%,x,x
Cc1ccccc1CN1C(=O)c2ccccc2S1(=O)=O,u,i,-0.9%,22.8%,-0.6,-2.0
SMILES,GLP-1R inv ag,PTHR1 ag,HEK293 tox,GLP-1R agonist,TRHR agonist,TRHR enhancer
C=CCC1(CC=C)CCCN1C(=O)c1cc(COc2ccc(F)c(F)c2)on1,2.82µM*,-68.7%,7.9%,4.0%,1.9,-3.9
CCOc1ccc2[nH]c(=O)c(CN(Cc3cccs3)Cc3nnnn3C(C)(C)C)cc2c1,7.0%,i,u,2.0%,-0.7,-4.2
O=C(COc1ccc(C(=O)c2ccc(F)cc2)cc1)Nc1cccc(S(=O)(=O)N2CCOCC2)c1,u,-42.0%,-9.4%,11.7%,x,x
Cc1ccc(S(=O)(=O)Nc2ccc(S(=O)(=O)Nc3nccs3)cc2)c([N+](=O)[O-])c1,4.2%,i,-10.9%,-4.4%,-0.2,58.0*
CCCNS(=O)(=O)c1ccc(OCC(=O)N2CCCC2)cc1,8.4%,i,-1.1%,3.4%,0.1,17.6
O[C@H]1C[C@H](c2ccc(Cl)cc2)N(CC2CCCCC2)C[C@@H]1n1cc(C2CC2)nn1,10µM*,-30.6%,u,-4.2%,x,x
CC(=NNc1ccc2ccccc2n1)c1ccccc1O,2.82µM*,-28.6%,u,-21.0%,x,x
Cc1cccc(-c2nc(CN3CCCC(C(=O)NCCc4ccc(Cl)cc4)C3)c(C)o2)c1 (configuration not stated),u,-24.3%,u,x,0.7,34.0*
Cc1cccc(C(C)C)c1NC(=O)COC(=O)CNS(=O)(=O)c1ccccc1,13.7%,i,-6.9%,-1.2%,0.4,3.2
O=C(O)C1CC(=O)N(CCc2ccc(F)cc2)C1 (configuration not stated),3.2%,i,-0.1%,-1.2%,1.1,2.0
CC(C)(C)NC(=O)C(c1ccccc1)n1c(=O)c(-c2ccccc2)nc2ccccc21 (configuration not stated),11.2µM*,-15.1%,-1.7%,x,x,x
NS(=O)(=O)c1ccc(CCNC(=O)C2CCN(S(=O)(=O)c3cccc4cccnc34)CC2)cc1,18.4%,i,15.8%,-2.8%,0.4,-1.2
CCc1cccc(CC)c1NC(=S)NCCc1c(C)[nH]c2ccccc12,10µM*,-14.5%,u,3.0%,0.3,4.0
O=C(COc1ccc2c(c1)C(=O)CC1(CCCCC1)O2)NCc1ccccc1,11.2µM*,i,11.5%,9.0%,-0.6,7.2
Cc1ccc(C)c(S(=O)(=O)/N=C(/Nc2ccccc2)c2ccccc2)c1,10µM*,-23.6%,-2.3%,12.1%,x,x
CCCCCCN1C[C@H](n2cc(COC(=O)c3ccccc3)nn2)[C@@H](O)C[C@@H]1c1ccccc1,u,-12.8%,5.4%,-2.8%,x,x
